Source: ChEMBL document CHEMBL4513135, “CO-ADD screening of IQOG CSIS (Spain) compounds”
Potency and affinity values are given separately.

Tests used:
[1] = system: Klebsiella pneumoniae; details: Concentration 32 ug.mL-1; ASSAY_TEST Inhibition of Bacterial Growth; detection method Absorption (OD600); MEDIA CAMHB; plate type 384well; NBS; CORNING #3640; time 18 hr
[2] = system: Candida albicans; details: 32 ug/mL
[3] = system: Cryptococcus neoformans; details: Concentration 32 ug.mL-1; ASSAY_TEST Inhibition of Fungal Growth; detection method Resazurin; Absorption (OD600-OD570); plate type 384well; NBS; CORNING #3640

SMILES | Inhibition [1] | Inhibition [2] | Inhibition [3]
c1ccc(COc2ccc3[nH]ccc3c2)cc1 | 11.46% | -1.1% | -1.93%
Cc1nc(NCc2ccccc2)c2cnn(-c3ccccc3)c2n1 | 15.01% | -0.57% | -3.46%
COc1ccc(C=C2N=C(c3ccccc3)SC2=O)cc1 | 19.45% | 0.65% | -2.03%
Cn1ccnc1C1c2ccc3ccccc3c2Oc2nc3c(c(N)c21)CCCCC3 (centres undefined) | 8.79% | 1.99% | -67.84%
CC(=O)CCc1c[nH]c2ccccc12 | 20.76% | 1.89% | -0.29%
Cc1ccc(CNNC(=O)c2c[nH]c3ccccc23)cc1 | 5.46% | -1.04% | -5.03%
CCOC(=O)c1cc2cc(OCc3ccccc3)ccc2[nH]1 | 6.66% | 1.86% | -3.27%
COc1ccc(C2C(C#N)=C(N)Oc3c2ccc2ccccc32)cc1 (centres undefined) | 9.52% | 1.55% | -40.73%
COc1ccc(C2c3c(ccc4ccccc34)OC(=NBr)C2(Br)C#N)cc1OC (centres undefined) | 4.11% | 18% | -72.67%
Cc1n[nH]c2c1C(c1ccc([N+](=O)[O-])cc1)C(C#N)=C(N)O2 (centres undefined) | -7.74% | 3.15% | -4.51%
CCOC(=O)C1=C(C)Oc2nc3c(c(N)c2C1c1nccn1C)CCC3 (centres undefined) | 4.43% | -1.64% | -84.25%
Cn1cc(C(=O)NN)c2ccccc21 | 3.16% | 4.47% | 7.89%
CC(C)(C)OC(=O)Nc1ncccc1Br | 19.74% | 1.17% | -55.01%
CN1C/C(=C\Cl)n2c1c(C#N)c(-c1ccccc1)c(C#N)c2=O | 4.05% | 3.56% | -47.27%
N#Cc1cc(C#N)c(NCCCC2CCN(Cc3ccccc3)CC2)nc1N | 10.46% | 0.89% | -57.65%
COC(=O)C1CCN(Cc2ccccc2)CC1 | 4.25% | 4.82% | -2.37%
NC(=O)N/N=C/c1c[nH]c2ccccc12 | 23.24% | 0.31% | -3.05%
CC(=O)NC=C1C(=O)OC(C)(C)OC1=O | 18.67% | 0.54% | -4.92%
N#CC1=C(N)Oc2c(ccc3ccccc23)C1c1ccccc1 (centres undefined) | 10.23% | 1.97% | -37.74%

SMILES | Inhibition [1] | Inhibition [2] | Inhibition [3]
N#Cc1c(N)nc2c(c1-c1ccccc1)CN(Cc1ccccc1)CC2 | 16.71% | 1.07% | -3.99%
CC1=C(CO)C(c2ccc(C#N)cc2)C(C#N)=C(N)O1 (centres undefined) | 10.02% | 5.46% | -8.41%
Nc1c2c(nc3c1C(c1c(Cl)cccc1Cl)c1ccc4ccccc4c1O3)CCCC2 (centres undefined) | 14.02% | -1.13% | -7.78%
Cc1nc(Nc2ccccc2)c2c(C)nn(-c3ccccc3)c2n1 | -3.39% | -2.39% | -3.19%
O=C(N/N=C/Cc1ccccc1)c1cc2ccccc2[nH]1 | 10.16% | -1.49% | -3.25%
O=C(O)c1c[nH]c2ccccc12 | -9.13% | 6.48% | -9.05%
CC#CCN(Cc1ccccc1)c1nc(N)c(C#N)cc1C#N | -9.03% | 3.48% | -21.6%
O=C1SC(SCc2ccccc2)=NC1=Cc1ccc2c(c1)OCO2 | -9.46% | 1.96% | -6.24%
CCOc1nc2nc3c(c(N)c2cc1C#N)CCCC3 | -2% | 2.23% | -62.45%
CC1=NC(=Cc2ccccc2)C(=O)S1 | 11% | 0.37% | -6.24%
CCC(CC)NNC(=O)c1cc2ccccc2n1C | 9.15% | 5.89% | -1.5%
N#CC1=C(N)Oc2c(ccc3ccccc23)C1c1ccc(O)cc1 (centres undefined) | 6.16% | 0.86% | -59.36%
N#C[C@]1(Br)C(=N)Oc2ccc3ccccc3c2[C@@H]1c1ccc([N+](=O)[O-])cc1 | 5.78% | 6.21% | -3.1%
Cc1nn(-c2ccccc2)c2ncnc(Nc3ccccc3)c12 | 14.62% | 0.48% | -2.23%
N#CCC(=C(C#N)C#N)c1ccccc1 | 11.23% | 5.35% | -3.99%
CC(C)NNC(=O)Cc1c[nH]c2ccccc12 | 18.29% | -0.05% | -1.92%
C#CCN(Cc1ccccc1)c1nc(N)c(C#N)c(-c2ccccc2)c1C#N | -5.74% | 2.73% | -25.11%
C=C1CNc2c(C#N)c(-c3ccccc3)c(C#N)c(=N)n21 | 0.65% | 3.22% | -41.17%
Nc1c2c(nc3ccc([N+](=O)[O-])cc13)CCCC2 | 16.59% | 2.09% | -74.97%
